High-throughput results as filed in PubChem.
Only some compounds are listed: those with a hit (about 3.1% of all), similar ones and a draw of the others.
SIRT5 inh: blocks human SIRT5 desuccinylation of peptide; Q9NXA8; Purified SirT5, succinyl-peptide AMC, trypsin-coupled fluorescence; inhibition, % at 15 µM; actives 1.1% (n = 330,000); in the data active = inhibition above about 15%
Target sequence (Q9NXA8 whole entry, looked up): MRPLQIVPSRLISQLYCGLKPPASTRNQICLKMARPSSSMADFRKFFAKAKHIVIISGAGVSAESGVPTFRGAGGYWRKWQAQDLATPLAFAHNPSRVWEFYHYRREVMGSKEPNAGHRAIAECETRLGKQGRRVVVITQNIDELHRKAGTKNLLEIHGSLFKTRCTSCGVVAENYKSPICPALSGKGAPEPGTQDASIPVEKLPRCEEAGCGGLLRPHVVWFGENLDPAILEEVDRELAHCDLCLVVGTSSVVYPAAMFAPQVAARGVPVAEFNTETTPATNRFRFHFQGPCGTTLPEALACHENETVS
CASP6 VEID inh: blocks human caspase-6 cleavage activity; P55212; purified caspase-6, Z-VEID-R110 cleavage fluorescence; inhibition, % at 12.5 µM; actives 0.53% (n = 350,000); AID 686996;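 active = mean inhibition across replicates at least about 35%, with every replicate also reaching that limit, limit read from the data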
FGF22 binding: shifts melting point of recombinant human FGF22; Q9HCT0; recombinant FGF22 thermal shift, SYPRO orange fluorescence; percent of sucrose octasulfate shift, DMSO zero; activity (Tm shift, normalised), % at 9.99 µM; actives 1.5% (n = 340,000); AID 651658;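 active = mean Tm shift, scaled 0 neutral to 100 positive control, at about 1.3% or above, every replicate too, limit read from the data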
ERAP1 HTS inh: inhibitors of human ERAP1 aminopeptidase; Q9NZ08; recombinant ERAP1, Leu-AMC fluorescence, 60 min; inhibition, % at 10.7 µM; actives 0.15% (n = 340,000); AID 652197;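 active = mean replicate inhibition of at least 30%, or all replicates individually reaching that 30% level; inactive = mean below 30% and not every replicate reaching it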
Of the large screens only hits and unclear results are named; the others gave an inactive call.

O=C(NC1CC1)c1ccc(NS(=O)(=O)c2ccccc2)cc1	none
COc1ccc(-c2[nH]ncc2CN(C)CCN2CCOCC2)cc1F	none
COc1ccc(N2C(=O)CC(Sc3nnc(-c4ccccc4F)n3C)C2=O)cc1 (stereo not given)	FGF22 binding 43.5
COc1ccc(S(=O)(=O)N2CCCCN3[C@H](CO)[C@H](c4ccc(C#CCC(C)C)cc4)[C@@H]3C2)cc1	SIRT5 inh 16
COc1ccc(C#Cc2ccc3c(c2)[C@]2(C(=O)N3)[C@H](c3ccc(OCCO)cc3)N3[C@H](c4ccccc4)[C@H](c4ccccc4)OC(=O)[C@H]3[C@@H]2C(=O)N2CCc3cc(OC)c(OC)cc3C2)cc1	SIRT5 inh 15.3
Cc1ccc(S(=O)(=O)Nc2ccc3c(c2)C(=O)N([C@H](C)CO)C[C@@H](C)[C@H](CN(C)S(=O)(=O)c2cccs2)OCCCC[C@H](C)O3)cc1	SIRT5 inh 17
CCOc1ccccc1OCC(=O)Nc1nc2ccccc2[nH]1	none
COc1ccc(S(=O)(=O)Nc2ccc3c(c2)C(=O)N([C@@H](C)CO)C[C@H](C)[C@H](CN(C)C(=O)NC2CCCCC2)OCCCC[C@H](C)O3)cc1	none
COc1ccc(C(=O)Nc2ccc3c(c2)C(=O)N(C)C[C@H](OC)[C@@H](C)CN(C)[C@H](C)CO3)cc1	none
O=C1NCC(COc2cccc3ccccc23)O1 (stereo not given)	none
Cc1ccc(-c2ccc([C@H]3[C@@H](CO)N4CCCCN(S(=O)(=O)c5cccc(C)c5)C[C@H]34)cc2)cc1	SIRT5 inh 18.8
Cc1ccccc1NC(=S)/C(=C(\[O-])c1cc(C)n(Cc2ccccc2Cl)c1C)[n+]1ccccc1	FGF22 binding 43
O=C1Cc2cc(S(=O)(=O)N3CCN(c4ccc(C(=O)O)cc4)CC3)ccc2N1	CASP6 VEID inh 38 (no result: ERAP1 HTS inh)
O=C1/C(=C/C=C/c2ccco2)SC(=S)N1c1ccc(O)cc1	CASP6 VEID inh 76
CNC[C@@H]1OCCCC[C@@H](C)Oc2ccc(NS(=O)(=O)c3cccs3)cc2C(=O)N([C@@H](C)CO)C[C@H]1C	none
O=C1NC(=Nc2ccc(O)cc2)S/C1=C/c1ccco1	CASP6 VEID inh 39
O=C(CCN1CCCCC1)NCC[C@@H]1CC[C@H](NC(=O)Nc2ccc(Cl)cc2)[C@H](CO)O1	none
Cc1ccc(S(=O)(=O)N(C)C[C@@H]2OCCCC[C@H](C)Oc3ccc(NC(=O)NC4CCCCC4)cc3C(=O)N([C@H](C)CO)C[C@H]2C)cc1	SIRT5 inh 16
COc1ccc(C2CC(c3cccs3)=NN2C(=O)CN2CCCCC2)cc1 (stereo not given)	SIRT5 inh 32.6
O=C1CC(c2ccccc2)Oc2cc(O)cc(O)c21 (stereo not given)	none
CCCCNC(=O)C1(C)CCCCN1C(=O)c1csnn1 (stereo not given)	FGF22 binding 44 (no result: SIRT5 inh)
COc1ccccc1CC(=O)NNS(=O)(=O)c1cccc([N+](=O)[O-])c1	none (no result: SIRT5 inh)
CC(C)NC(=O)Nc1ccc2c(c1)C(=O)N([C@H](C)CO)C[C@@H](C)[C@@H](CN(C)C)OCCCC[C@H](C)O2	none (no result: SIRT5 inh, CASP6 VEID inh, ERAP1 HTS inh)
O=C(Nc1ccccc1F)c1coc(=O)c(Br)c1	CASP6 VEID inh 74
CCOC(=O)C1(CCCc2ccccc2)CCN(C2CCN(C(C)=O)CC2)CC1	SIRT5 inh 18 (no result: ERAP1 HTS inh)
CCc1c(C)c2cc(Cl)c(O)c(CN(CC)CC)c2oc1=O	ERAP1 HTS inh 85
C[C@@H]1CC[C@H](Cc2ccc(-n3cccc3)cc2)N1C(=O)OC(C)(C)C	none (no result: ERAP1 HTS inh)
C[C@H](NC(=O)C[C@@H]1CC[C@H](NC(=O)C2CCOCC2)[C@@H](CO)O1)c1ccccc1	none
Cn1cnc(S(=O)(=O)N2C[C@H](O)COC[C@H]3O[C@@H](CC(=O)N4CCN(c5ccccc5)CC4)CC[C@@H]32)c1	none
O=C(NCc1ccc(F)cc1)[C@H]1[C@H](CO)[C@H]2Cn3c(cccc3=O)[C@H]2N1Cc1ccccn1	none
COC(=O)[C@]12C[C@H](CC(=O)NCc3ccc(C)o3)C(=O)N(Cc3ccccc3)C1=C[C@H](C1CCCC1)O[C@@H]2C	CASP6 VEID inh 66.0 (no result: SIRT5 inh)
Cc1ccc(S(=O)(=O)Nc2cccc3c2O[C@H](CN(C)C(=O)Nc2ccccc2)[C@@H](C)CN([C@@H](C)CO)C3=O)cc1	none
Cn1c(Cl)c(/C=N/OC(=O)C(C)(C)C)c2ccccc21	none
CNC[C@@H]1Oc2ccc(NC(=O)CCC(F)(F)F)cc2CC(=O)N([C@@H](C)CO)C[C@H]1C	none
CCOC(=O)CN1C(=O)S/C(=C/c2ccco2)C1=O	none
C/C=C/c1ccc([C@@H]2[C@@H](CO)N(C(C)=O)C23CN(C(=O)c2cnccn2)C3)cc1	none (no result: CASP6 VEID inh, ERAP1 HTS inh)
O=C(C[C@H]1CC[C@H]2[C@@H](COC[C@@H](O)CN2C(=O)c2ccccc2)O1)Nc1ccccc1	none
COc1ccccc1-c1ccc2c(c1)O[C@@H](CN(C)Cc1ccc3c(c1)OCO3)[C@@H](C)CN([C@H](C)CO)S2(=O)=O	SIRT5 inh 17
